Experiment [1] deals with DIO1 (gene 1733). The experiment can be described thus: CCTE_GLTED_hDIO1: CCTE's human Deiodinase 1 (DIO1) Inhibition Assay, Great Lakes Toxicology and Ecology Division (GLTED) Lab (AID 2283987).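 Note: isolated human DIO1 enzyme in a cell-free setup rather than cells; enzyme activity read as free iodide liberated from substrate via Sandell-Kolthoff colorimetry.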 In short, it runs like this: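 Chemicals are tested on human DIO1 without cells for 3 h. Uninhibited enzyme frees iodide, which speeds cerium(IV) reduction by arsenic and is read by spectrophotometry.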

The target of experiment [2] is PGR (gene 5241) (UniProt P06401). Kind of experiment: TOX21_PR_LUC_Followup_Antagonist: Tox21 HEK293 Progesterone Receptor (PR) Antagonism Luciferase Follow-Up Assay (AID 2283938).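 Note: curve fitted upward as signal gain over DMSO baseline despite antagonist label.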 In short, it runs like this:
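Luciferase reporter in HEK293-PR-A-luc cells: 16 h compound treatment at 37C, ONE-Glo luminescence detection, DMSO as negative control and baseline.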

A short description of experiment [3]: TOX21_PR_LUC_Followup_Agonist_viability: Viability Assessment in the Tox21 HEK293 Progesterone Receptor (PR) Agonism Luciferase Follow-Up Assay (AID 2283941).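 Note: loss of signal means cytotoxicity so actives lower viability.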 An outline of the steps: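 Cytotoxicity counter-screen: ATP content by CellTiter-Glo luminescence, loss of signal = reduced viability. HEK293-PR-A-luc, 3,000 cells/well, compound exposure 16 h, 37C.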

Experiment [4] addresses Nucleoli Translocation, AR (gene 367) (UniProt P10275). Kind of experiment: UPITT_HCI_U2OS_AR_TIF2_Nucleoli_Antagonist: University of Pittsburgh U2OS Androgen Receptor-Transcriptional Intermediary Factor 2 (AR-TIF2) Antagonism High Content Imaging Assay for Nucleoli Translocation (AID 2283997). In short, it runs like this:
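An antagonist-mode imaging screen: engineered U2OS (AR-RFP, TIF2-GFP) exposed to 20 uM compound, 0.2% DMSO. Activity reflects nucleolar red fluorescence change relative to DHT baseline.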

Experiment [5] deals with Ratio of Nucleoli Translocation and Cytoplasm, AR (gene 367) (UniProt P10275). Kind of experiment: UPITT_HCI_U2OS_AR_TIF2_Nucleoli_Cytoplasm_Ratio_Antagonist: University of Pittsburgh U2OS Androgen Receptor-Transcriptional Intermediary Factor 2 (AR-TIF2) Antagonism High Content Imaging Assay for Ratio of Nucleoli Translocation and Cytoplasm (AID 2283999).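 Note: antagonists lower the DHT-driven ratio of nucleolar to cytoplasmic red signal.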 In short, it runs like this: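 Read-out is the ratio of nucleolar to cytoplasmic AR-RFP fluorescence, imaged by high-content microscopy in U2OS cells coexpressing TIF2-GFP. Single-point 20 uM screen, triplicate confirmation, then 0.195–50 uM dose response; activity referenced to DHT baseline.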

In experiment [6] the target is THRA (gene 7067) (UniProt P10827). The experiment can be described thus: TOX21_TRA_COA_Agonist_Followup_ratio: Tox21 Thyroid Hormone Receptor alpha Agonism through Coactivator Recruitment Follow-Up Assay, Ratio (AID 2283948; active = hit-call score of the fitted dose curve at least 0.9, where 1 is the maximum; inactive = score below 0.9). An outline of the steps: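 Agonist-mode biochemical TR-FRET with TRα LBD and SRC-2 coactivator peptide; activity expressed as percent of T3 response over DMSO baseline.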

The target in experiment [7] is THRB (gene 7068) (UniProt P10828). Kind of experiment: TOX21_TRB_BLA_Agonist_Followup_ratio: Tox21 Thyroid Hormone Receptor beta Agonism Beta-lactamase (BLA) Follow-Up Assay, Ratio (AID 2283954). An outline of the steps:
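Agonist mode: compounds (11-point, triplicate) incubated 18 h with HEK293T cells carrying GAL4-DBD/human TRβ-LBD and UAS-β-lactamase. Blue/green (460/530 nm) FRET ratio read after 2 h CCF4-AM loading; CellTiter-Glo viability run in the same plates.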

Experiment [8] in a line: TOX21_TRB_BLA_Agonist_Followup_viability: Viability Assessment in the Tox21 Thyroid Hormone Receptor beta Agonism Beta-lactamase (BLA) Follow-Up Assay (AID 2283956). In short, it runs like this:
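Viability was read as CellTiter-Glo luminescence in the same wells as the TRb-bla agonist read-out. HEK293T GAL4-TRb LBD cells were treated for 18 h (37C, 5% CO2) at 11 concentrations in triplicate. Fits were bidirectional versus DMSO baseline.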

Experiment [9] has as its target THRB (gene 7068) (UniProt P10828). Kind of experiment: TOX21_TRB_COA_Agonist_Followup_ratio: Tox21 Thyroid Hormone Receptor beta Agonism through Coactivator Recruitment Follow-Up Assay, Ratio (AID 2283963; active = hit-call score of the fitted dose curve at least 0.9, where 1 is the maximum; inactive = score below 0.9). In short, it runs like this: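 Agonism is measured as coactivator recruitment in a purified-protein TR-FRET format, using GST-TRβ LBD at 5.0 nM, fluorescein-SRC-2 peptide at 200 nM and Tb-labeled anti-GST antibody at 2 nM. Values are 520:495 nm ratios relative to DMSO (0%) and T3 (100%).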

The target of experiment [10] is Retinoic acid receptor RXR-alpha (Homo sapiens) (UniProt P19793). Kind of experiment: TOX21_TR_RXR_BLA_Agonist_Followup_ratio: Tox21 Thyroid Hormone Receptor beta Retinoid X Receptor alpha (RXRa) Agonism Beta-lactamase (BLA) Follow-Up Assay, Ratio (AID 2283968). In short, it runs like this:
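Read-out: blue/green (460:530 nm) FRET ratio from cleaved vs uncleaved CCF4 substrate, fitted for gain of signal relative to DMSO. Cells: HEK293T with RXRa-UAS-bla reporter; 16 h compound exposure, 11 concentrations, triplicate.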

The nature of experiment [11]: TOX21_TR_RXR_BLA_Agonist_Followup_viability: Viability Assessment in the Tox21 Thyroid Hormone Receptor beta Retinoid X Receptor alpha (RXRa) Agonism Beta-lactamase (BLA) Follow-Up Assay (AID 2283970). An outline of the steps:
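CellTiter-Glo ATP quantitation as viability read-out in RXRa-bla HEK293T cells (2,500/well, charcoal-stripped 2% FBS medium), 16h compound incubation at 37C. Loss of signal versus DMSO taken as cytotoxicity, analyzed by bidirectional curve fitting.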

In experiment [12] the target is Ratio of Nucleoli Translocation and Cytoplasm, AR (gene 367) (UniProt P10275). The experiment can be described thus: UPITT_HCI_U2OS_AR_TIF2_Nucleoli_Cytoplasm_Ratio_Agonist: University of Pittsburgh U2OS Androgen Receptor-Transcriptional Intermediary Factor 2 (AR-TIF2) Agonism High Content Imaging Assay for Ratio of Nucleoli Translocation and Cytoplasm (AID 2284000).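 Note: hits raise the red nucleolar to cytoplasm ratio above vehicle.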 An outline of the steps:
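Primary screen at 20 uM final (0.2% DMSO), then triplicate confirmation and dose-response from 0.195 to 50 uM final (0.5% DMSO). Cells: U2OS with AR-RFP and TIF2-GFP. Endpoint is the nucleoli/cytoplasm red-fluorescence ratio, gain-of-signal vs DMSO.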

Experiment [13] concerns the target Nucleoli Translocation, AR (gene 367) (UniProt P10275). The experiment can be described thus: UPITT_HCI_U2OS_AR_TIF2_Nucleoli_Agonist: University of Pittsburgh U2OS Androgen Receptor-Transcriptional Intermediary Factor 2 (AR-TIF2) Agonism High Content Imaging Assay for Nucleoli Translocation (AID 2283998). An outline of the steps:
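High-content images quantify nucleolar accumulation of RFP-fused AR in cells also expressing GFP-TIF2; the endpoint is fitted as signal gain versus DMSO controls across final concentrations of 0.195 to 50 uM.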

Experiment [14] is described as follows: CCTE_Simmons_MITO_basal_resp_rate: CCTE's HepG2 Seahorse XF Respirometric Screening Assay at Basal Respiratory State, Simmons Lab (AID 2284001; active = hit-call score of the fitted dose curve at least 0.9, where 1 is the maximum; inactive = score below 0.9). The note with it: actives raise or lower the signal. An outline of the steps: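 Readout is oxygen consumption rate after test compound injection, measured by Seahorse XF in HepG2 cells. Seven concentrations from 125 nM up to 100 uM final are tested, and activity in either direction is fitted against DMSO.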

Experiment [15] can be described thus: CCTE_Simmons_MITO_max_resp_rate: CCTE's HepG2 Seahorse XF Respirometric Screening Assay at Maximal Respiratory State [uncoupled], Simmons Lab (AID 2284002; active = hit-call score of the fitted dose curve at least 0.9, where 1 is the maximum; inactive = score below 0.9). The note with it: actives raise or lower the signal. In short, it runs like this: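 Uncoupled (FCCP) respiration of HepG2 cells served as the endpoint, with measurements at 6-minute intervals across a 72-minute run and compounds dosed at 7 concentrations up to 100 uM final.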

Experiment [16] can be described thus: CCTE_Simmons_MITO_inhib_resp_rate: CCTE's HepG2 Seahorse XF Respirometric Screening Assay at Inhibited Respiratory State [full ETC block], Simmons Lab (AID 2284006; active = hit-call score of the fitted dose curve at least 0.9, where 1 is the maximum; inactive = score below 0.9). The note with it: actives raise or lower the signal. An outline of the steps:
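OCR read-out in the inhibited phase following rotenone/antimycin A, after compound and FCCP injections, in HepG2 cells. Seven concentrations (125 nM to 100 uM final), three biological replicates, 6-min cycles over 72 min; DMSO baseline.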

Experiment [17] can be described thus: CCTE_Simmons_MITO_viability: CellTiter-Glo Viability Assessment for CCTE's HepG2 Seahorse XF Respirometric Screening Assay [post-hoc], Simmons Lab (AID 2284007). An outline of the steps: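 Luciferase-coupled ATP luminescence, single endpoint. HepG2, post-respirometry. Compound 125 nM–100 uM final, 7 conc., 90 min. n=3 biological, technical singles. DMSO vehicle/baseline; dichlone 10 nM–100 uM, 8 conc., as positive control.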

Experiment [18] deals with PGR (gene 5241) (UniProt P06401). The experiment can be described thus: TOX21_PR_LUC_Followup_Agonist: Tox21 HEK293 Progesterone Receptor (PR) Agonism Luciferase Follow-Up Assay (AID 2283937; active = hit-call score of the fitted dose curve at least 0.9, where 1 is the maximum; inactive = score below 0.9). An outline of the steps:
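Luminescence read-out (ONE-Glo, 30 min at room temperature) of PR-driven luciferase in HEK293-PR-A-luc cells after 16 h compound exposure at 37C; gain of signal fitted relative to DMSO baseline.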

The nature of experiment [19]: TOX21_PR_LUC_Followup_Antagonist_viability: Viability Assessment in the Tox21 HEK293 Progesterone Receptor (PR) Antagonism Luciferase Follow-Up Assay (AID 2283940). An outline of the steps: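 Read-out: CellTiter-Glo ATP luminescence, loss of signal taken as reduced viability. Cells: HEK293-PR-A-luc, 3,000/well, 5 h settling, then 16 h compound exposure at 37C, 0% CO2.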

This note sets out measurements from PubChem BioAssay (EPA / NIEHS).

Structures are written as SMILES. Results filed as inconclusive are left out. Active and inactive are the calls of the source. Rule for the calls, unless noted: active = hit-call score of the fitted dose curve at least 0.9, where 1 is the maximum; inconclusive = response in the unintended direction; inactive = score below 0.9.

Chain of Ratio of Nucleoli Translocation and Cytoplasm, AR (gene 367) (P10275 whole entry, looked up): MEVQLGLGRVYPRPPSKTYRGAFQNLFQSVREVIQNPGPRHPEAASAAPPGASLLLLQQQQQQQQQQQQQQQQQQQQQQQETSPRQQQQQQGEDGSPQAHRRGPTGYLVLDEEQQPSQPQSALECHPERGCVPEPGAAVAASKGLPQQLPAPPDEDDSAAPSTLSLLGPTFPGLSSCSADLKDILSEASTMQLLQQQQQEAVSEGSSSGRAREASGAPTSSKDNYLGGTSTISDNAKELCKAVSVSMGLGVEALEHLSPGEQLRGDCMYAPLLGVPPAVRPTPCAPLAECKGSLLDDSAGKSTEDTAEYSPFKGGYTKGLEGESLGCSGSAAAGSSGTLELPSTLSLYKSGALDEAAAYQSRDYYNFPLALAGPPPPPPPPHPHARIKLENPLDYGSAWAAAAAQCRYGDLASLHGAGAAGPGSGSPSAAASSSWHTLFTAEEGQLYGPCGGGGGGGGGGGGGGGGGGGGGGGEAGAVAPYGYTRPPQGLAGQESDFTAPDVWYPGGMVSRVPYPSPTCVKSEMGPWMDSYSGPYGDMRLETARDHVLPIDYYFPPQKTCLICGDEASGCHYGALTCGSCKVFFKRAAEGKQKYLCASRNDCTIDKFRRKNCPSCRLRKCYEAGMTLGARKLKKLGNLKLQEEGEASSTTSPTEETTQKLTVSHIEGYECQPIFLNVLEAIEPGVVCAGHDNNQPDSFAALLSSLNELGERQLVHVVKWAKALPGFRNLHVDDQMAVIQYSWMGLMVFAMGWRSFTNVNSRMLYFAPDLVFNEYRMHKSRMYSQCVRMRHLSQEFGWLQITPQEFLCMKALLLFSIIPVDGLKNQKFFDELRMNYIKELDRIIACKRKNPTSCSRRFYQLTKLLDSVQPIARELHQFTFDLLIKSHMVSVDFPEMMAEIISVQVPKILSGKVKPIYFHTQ
Chain of Nucleoli Translocation, AR (gene 367) (P10275 whole entry, looked up, the tested form may be a part): as the sequence (P10275 whole entry, looked up) above
Chain of THRB (gene 7068) (P10828 whole entry, looked up, the tested form may be a part): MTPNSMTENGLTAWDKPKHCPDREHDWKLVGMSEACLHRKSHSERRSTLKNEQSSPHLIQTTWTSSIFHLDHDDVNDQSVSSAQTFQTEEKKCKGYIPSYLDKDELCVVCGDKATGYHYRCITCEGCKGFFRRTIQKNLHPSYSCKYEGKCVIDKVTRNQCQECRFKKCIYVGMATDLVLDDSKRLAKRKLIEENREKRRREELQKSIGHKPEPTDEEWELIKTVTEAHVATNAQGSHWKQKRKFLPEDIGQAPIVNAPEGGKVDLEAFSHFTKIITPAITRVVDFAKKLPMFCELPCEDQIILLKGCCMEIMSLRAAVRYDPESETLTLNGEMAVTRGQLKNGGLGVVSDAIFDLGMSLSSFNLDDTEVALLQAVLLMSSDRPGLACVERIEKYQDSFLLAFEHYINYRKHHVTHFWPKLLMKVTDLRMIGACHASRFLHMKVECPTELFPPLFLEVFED
Chain of THRA (gene 7067) (P10827 whole entry, looked up, the tested form may be a part): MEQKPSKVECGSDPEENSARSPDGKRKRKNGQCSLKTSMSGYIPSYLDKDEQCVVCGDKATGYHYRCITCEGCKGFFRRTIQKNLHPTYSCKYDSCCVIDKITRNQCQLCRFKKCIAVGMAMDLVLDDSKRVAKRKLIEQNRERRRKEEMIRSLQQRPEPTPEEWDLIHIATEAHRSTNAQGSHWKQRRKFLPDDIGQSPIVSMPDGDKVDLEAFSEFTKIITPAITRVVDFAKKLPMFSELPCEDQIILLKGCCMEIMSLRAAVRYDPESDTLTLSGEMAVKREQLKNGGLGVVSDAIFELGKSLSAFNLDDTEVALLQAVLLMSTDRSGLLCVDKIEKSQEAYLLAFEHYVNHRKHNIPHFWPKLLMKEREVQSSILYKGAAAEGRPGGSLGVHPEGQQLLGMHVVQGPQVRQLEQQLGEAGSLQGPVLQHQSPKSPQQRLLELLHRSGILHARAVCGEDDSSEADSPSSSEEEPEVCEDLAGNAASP
Chain of PGR (gene 5241) (P06401 whole entry, looked up): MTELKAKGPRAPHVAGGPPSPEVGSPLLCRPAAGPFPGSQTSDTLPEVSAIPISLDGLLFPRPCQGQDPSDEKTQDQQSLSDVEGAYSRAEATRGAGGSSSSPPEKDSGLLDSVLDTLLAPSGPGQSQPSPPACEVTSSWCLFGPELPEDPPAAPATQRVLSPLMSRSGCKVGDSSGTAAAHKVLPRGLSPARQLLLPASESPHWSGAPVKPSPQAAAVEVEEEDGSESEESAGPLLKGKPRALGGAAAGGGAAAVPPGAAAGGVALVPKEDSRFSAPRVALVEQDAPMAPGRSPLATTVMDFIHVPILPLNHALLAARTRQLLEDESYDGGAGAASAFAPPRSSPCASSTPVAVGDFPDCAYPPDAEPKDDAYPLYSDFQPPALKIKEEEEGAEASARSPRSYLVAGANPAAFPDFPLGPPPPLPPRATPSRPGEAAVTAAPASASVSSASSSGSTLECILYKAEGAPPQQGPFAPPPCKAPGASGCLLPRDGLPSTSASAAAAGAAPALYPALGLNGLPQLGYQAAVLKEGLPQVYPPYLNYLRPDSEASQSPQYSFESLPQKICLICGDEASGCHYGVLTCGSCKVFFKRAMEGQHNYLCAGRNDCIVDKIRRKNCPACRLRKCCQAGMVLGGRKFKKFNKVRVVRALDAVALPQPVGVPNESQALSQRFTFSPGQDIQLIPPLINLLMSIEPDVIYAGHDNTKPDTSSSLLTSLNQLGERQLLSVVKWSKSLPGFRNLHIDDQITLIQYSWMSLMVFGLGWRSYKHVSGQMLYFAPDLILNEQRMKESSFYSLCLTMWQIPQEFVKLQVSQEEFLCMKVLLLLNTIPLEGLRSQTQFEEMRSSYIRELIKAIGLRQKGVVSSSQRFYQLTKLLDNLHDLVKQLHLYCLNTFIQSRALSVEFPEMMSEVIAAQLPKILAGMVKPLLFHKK
Chain of Retinoic acid receptor RXR-alpha (Homo sapiens) (P19793 whole entry, looked up): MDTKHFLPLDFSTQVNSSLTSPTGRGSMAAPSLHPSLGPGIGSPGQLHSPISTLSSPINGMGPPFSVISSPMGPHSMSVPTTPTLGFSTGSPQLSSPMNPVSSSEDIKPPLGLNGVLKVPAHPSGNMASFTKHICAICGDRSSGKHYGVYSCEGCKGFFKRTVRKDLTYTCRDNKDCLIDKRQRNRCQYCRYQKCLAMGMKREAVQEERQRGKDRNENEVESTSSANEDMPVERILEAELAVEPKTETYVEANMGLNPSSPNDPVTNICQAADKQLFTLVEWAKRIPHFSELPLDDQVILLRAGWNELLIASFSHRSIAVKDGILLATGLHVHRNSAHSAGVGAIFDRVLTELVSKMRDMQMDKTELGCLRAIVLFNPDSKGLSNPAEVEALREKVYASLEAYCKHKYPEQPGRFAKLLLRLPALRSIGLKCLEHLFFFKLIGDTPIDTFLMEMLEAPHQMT

In the case of `CCCCCCCCCCCCc1cccc(S(=O)(=O)O)c1`, the AC50 in experiment [1] is 129 µM (active).
Consider `O=S(=O)(Oc1ccc(Cl)cc1)c1ccc(Cl)cc1`, for which the compound was called inactive in experiment [2] and in experiment [3].
As to `N#CCC#N`, the result in [4] and in [5] was inactive.
With `C=CC(=O)[O][Sn]([CH2]CCC)([CH2]CCC)[CH2]CCC`, the outcome in experiment [6], in experiment [7], in experiment [8] and in experiment [9] was inactive. Also, the results for the AC50 in [10] and in experiment [11] were 0.137 µM (active) and 9.68 µM (active), respectively.
With `C=CC(Cl)CCl` (centres undefined), the compound was classed as inactive in experiment [4], in experiment [5] and in [12].
Consider `O=[N+]([O-])c1ccc(Cl)c([N+](=O)[O-])c1`, for which the AC50 in experiment [1] is 92.7 µM (active); in experiment [4] it was 1.9 µM (active); in experiment [13] it was 3.34 µM (active); in experiment [5] it was 2.39 µM (active); in experiment [12], 13.1 µM (active).
`Oc1c(Cl)cc(Cl)cc1Cl`: the AC50 in [14] was 77 µM (active). Further, the compound was classed as inactive in experiment [15], in experiment [16] and in experiment [17].
`OC(c1ccc(Cl)cc1)(c1ccc(Cl)cc1)c1cccnc1`: the result in experiment [18], in experiment [19] and in experiment [3] was inactive. Further, in experiment [2], the AC50 is 62.2 µM (active).
With `O=C1c2ccccc2C(=O)C1C(=O)C(c1ccccc1)c1ccc(Cl)cc1` (centres undefined), the AC50 in [1] is 19.8 µM (active); in [4], 50 µM (active). Moreover, the call in [13], in experiment [5] and in experiment [12] was inactive.
As for `O=C(O)C1(c2ccc3c(c2)OC[C@H](Cc2ccc(-c4ccccc4)cc2)[C@H]3O)CCCC1`, the AC50 in [14] was 5.21 µM (active); in [15], 8.48 µM (active). Also, the outcome in [16] and in experiment [17] was inactive.
For `CCC[CH2][Sn]([CH2]CCC)([CH2]CCC)[CH2]CCC`, the outcome in [6], in experiment [7], in experiment [8], in experiment [9] and in experiment [11] was inactive. In addition, in [10], the AC50 was 5.08 µM (active).
For `O=C(O)COc1cc(Cl)c(Cl)cc1Cl`, the compound was classed as inactive in [4] and in [12].
As to `CC(C)N(C(=O)CCl)c1ccccc1`, the AC50 in experiment [1] is 43.5 µM (active); in experiment [4], 16 µM (active); in [5], 11.4 µM (active). Also, the result in experiment [13] and in experiment [12] was inactive.
`CCOP(=S)(OCC)Oc1ccc(Cl)cc1Cl`: the call in experiment [2], in [19] and in experiment [3] was inactive.
Turning to `O=C(NC(=O)c1c(F)cccc1F)Nc1cc(Cl)c(OC(F)(F)C(F)C(F)(F)F)cc1Cl` (centres undefined), the compound was classed as inactive in [4], in [13], in [5] and in [12].
Consider `CCOP(=S)(OCC)OP(=S)(OCC)OCC`, for which the AC50 in [4] was 72.1 µM (active). Moreover, the compound was classed as inactive in [13], in experiment [5] and in experiment [12].
For the compound `CN(C)c1ccc(N=O)cc1`, the outcome in experiment [6], in experiment [8] and in [9] was inactive. Also, the AC50 in [11] is 49.6 µM (active).
As to `O=S1(=O)OC(c2cc(Br)c(O)c(Br)c2)(c2cc(Br)c(O)c(Br)c2)c2ccccc21`, the AC50 in experiment [1] is 58.8 µM (active). The call in experiment [4] and in experiment [5] was inactive.
Take `Cc1cc(Cl)ccc1OCCCC(=O)O`: the call in experiment [13] and in [12] was inactive.
